Screening data (PubChem)
eIF4H inh – inhibitors of RNA binding by human eIF4H | hit rate 0.94% among 290,000 | inhibition, % at 35 µM | eIF4H fluorescence polarization binding assay;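 note: calls also rest on retests at 20 µM and on dose response follow-up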
MLLE-PAM2 inh – inhibitors of microRNA-mediated deadenylation, human PABP1 MLLE binding; P11940; GST-MLLE / FITC-PAM2 fluorescence polarization; inhibition, % at 20 µM; hit rate 0.36% among 360,000; AID 588489; in the data active = inhibition above about 35%, passing the limit was not always enough;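 note: plate controls were DMSO wells with GST-MLLE for no effect and wells lacking GST-MLLE protein for full effect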
Target sequence (P11940 whole entry, looked up): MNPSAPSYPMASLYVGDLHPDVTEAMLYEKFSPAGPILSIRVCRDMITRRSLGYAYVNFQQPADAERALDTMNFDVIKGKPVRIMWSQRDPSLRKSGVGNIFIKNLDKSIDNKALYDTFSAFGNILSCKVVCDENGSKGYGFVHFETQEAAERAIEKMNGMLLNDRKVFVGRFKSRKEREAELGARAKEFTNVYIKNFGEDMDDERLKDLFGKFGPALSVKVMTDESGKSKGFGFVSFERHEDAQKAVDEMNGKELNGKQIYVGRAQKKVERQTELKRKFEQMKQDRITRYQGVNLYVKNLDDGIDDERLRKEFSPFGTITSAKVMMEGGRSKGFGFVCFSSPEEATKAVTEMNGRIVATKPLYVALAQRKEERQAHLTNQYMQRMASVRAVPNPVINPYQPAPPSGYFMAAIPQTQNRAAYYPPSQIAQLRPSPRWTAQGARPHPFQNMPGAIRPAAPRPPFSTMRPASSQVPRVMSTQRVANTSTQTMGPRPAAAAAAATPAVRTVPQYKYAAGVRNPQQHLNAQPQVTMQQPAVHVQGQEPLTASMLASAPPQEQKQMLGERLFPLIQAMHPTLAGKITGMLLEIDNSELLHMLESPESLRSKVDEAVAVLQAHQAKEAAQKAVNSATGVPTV
PABP polyA inh – blocks human PABP binding to poly(A) RNA. fluorescence polarization. inhibition, % at 35 µM. hit rate 1% among 290,000. AID 2014;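 note: calls also rest on retests at 20 µM and on dose response follow-up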
PHOSPHO1 inh – blocks human PHOSPHO1 phosphatase activity; Q8TCT1; recombinant PHOSPHO1, absorbance phosphatase assay; inhibition, % at 13.3 µM; hit rate 1.1% among 290,000; AID 1565; in the data active = inhibition above about 60%
CRFBP-R2 block – blocks CRF-induced signaling of the CRF-BP/CRF-R2 complex. HEK293 CRF-R2/CRF-BP, CRF-induced calcium fluorescence. inhibition, % at 11.8 µM. hit rate 0.59% among 350,000;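 active = inhibition of the ligand-induced calcium signal above about 50% at the single tested concentration, limit read from the data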
* marks the source's active call; other numbers are inactive results. The list is not random: actives were taken first. Their share in the collection is about 2.6%. Unless noted, the rule behind the calls is not given here.

Screening CN(C)c1ccc(/C(=N\O)c2ccccc2)cc1 returned eIF4H inh 4.6, MLLE-PAM2 inh -5.5, PABP polyA inh 11.8, PHOSPHO1 inh 6.3 and CRFBP-R2 block 60.6*.
`COc1ccccc1S(=O)(=O)N(C)C[C@@H]1OCc2cn(nn2)CCCC(=O)N([C@@H](C)CO)C[C@H]1C` gave MLLE-PAM2 inh 0.2 and CRFBP-R2 block -4.8.
For COc1ccc(C(CC(=O)N2CCCCC2)c2c(OC)cc(OC)c3c(-c4ccccc4)cc(=O)oc23)cc1 (stereo not drawn) the results were MLLE-PAM2 inh 0.5, PHOSPHO1 inh 30.9 and CRFBP-R2 block 20.1.
For N#Cc1c(-c2ccc(F)cc2)cc(-c2cccnc2)nc1N the results were eIF4H inh 5.3, MLLE-PAM2 inh -9.1, PABP polyA inh 0.2, PHOSPHO1 inh 3.9 and CRFBP-R2 block 17.2.
CCCSc1nnc(N2C(=O)C(O)=C(C(=O)c3ccco3)C2c2ccccc2F)s1 (stereo not drawn) was read as eIF4H inh inconclusive, MLLE-PAM2 inh 18.8, PABP polyA inh 94.6*, PHOSPHO1 inh -112.3 and CRFBP-R2 block -16.4.
`CCOc1ccccc1N1CCN(c2nc3ccccc3nc2C(C#N)C(=O)OC(C)C)CC1` (stereo not drawn) gave MLLE-PAM2 inh 0.9 and CRFBP-R2 block -5.9.
`CCOC(=O)N1CCN(Cc2nc3c(c(=O)n(C)c(=O)n3C)n2CCC(C)C)CC1` gave eIF4H inh -6.1, MLLE-PAM2 inh 16.0, PABP polyA inh 2.9, PHOSPHO1 inh 10.6 and CRFBP-R2 block 129.4*.
Screening CN(C(=O)c1cccc(NC(=O)Cc2ccc(NC(=O)C3CCCN(C(=O)CCc4ccccc4)C3)cc2)c1)C1CC1 (stereo not drawn) returned MLLE-PAM2 inh -5.8 and CRFBP-R2 block 3.7.
COc1ccc(NS(=O)(=O)c2ccc(N3CCOCC3)c(NC(=O)C(C)C)c2)cc1 was read as eIF4H inh -6.3, MLLE-PAM2 inh 16.7, PABP polyA inh -14.7, PHOSPHO1 inh 28.1 and CRFBP-R2 block 100.0*.
Screening COCc1c(C(=O)Nc2nnc(C3CC3)s2)oc2ccccc12 returned MLLE-PAM2 inh -0.5 and CRFBP-R2 block -43.9.
`CCNc1ccc(Br)cc(C(=O)/C=C/c2ccc3c(c2)OCO3)c1=O` gave eIF4H inh 78.5*, MLLE-PAM2 inh -57.0, PABP polyA inh 38.3*, PHOSPHO1 inh 24.0 and CRFBP-R2 block -6.8.
For O=C(NCC(=O)N1CCN(Cc2c(F)cccc2Cl)CC1)c1cccs1 the results were MLLE-PAM2 inh -12.1 and CRFBP-R2 block -3.2.
`Cn1c(Cn2nnc3ccccc32)nnc1SCC(=O)Nc1ccc2c(c1)OCO2` gave eIF4H inh 0.1, MLLE-PAM2 inh 5.8, PABP polyA inh -5.7, PHOSPHO1 inh -17.9 and CRFBP-R2 block 2.3.
`CC1(C(=O)NCC2CC2)Cc2c(-c3ccc4c(c3)OCO4)ccnc2O1` (stereo not drawn) gave MLLE-PAM2 inh -6.3.
Screening CCOC(=O)c1ccccc1NC(=S)N1CCN(C2CCCCC2)CC1 returned eIF4H inh -6.3, MLLE-PAM2 inh -26.0, PABP polyA inh -6.0, PHOSPHO1 inh -17.0 and CRFBP-R2 block -9.3.
For Cc1cccc(C)c1NC(=O)CN(C)C(=O)c1cccc(S(=O)(=O)N2CCN(c3ccccc3)CC2)c1 the results were eIF4H inh 71.2, MLLE-PAM2 inh 1.8, PABP polyA inh 42.3* and CRFBP-R2 block 7.9.
Cc1ccccc1C(=O)N=c1c(C#N)cc2c(=O)n3cccc(C)c3nc2n1Cc1ccco1 was read as eIF4H inh 41.6, PABP polyA inh 52.9 and PHOSPHO1 inh -0.5.
For Cc1cc(C(C#N)c2ccc(Cl)cc2)c(Cl)cc1NC(=O)c1cc(I)cc(I)c1O (stereo not drawn) the results were MLLE-PAM2 inh -95.0 and CRFBP-R2 block 57.8*.
`COc1cccc(NC(=O)CCC2CCN(C(=O)C(OC)c3ccccc3)CC2)c1` (stereo not drawn) gave MLLE-PAM2 inh 8.1 and CRFBP-R2 block 5.7.
For O=C(Nc1nnc([C@@H]2C[C@H](O)[C@@H](CO)O2)s1)Nc1ccccc1Oc1ccccc1 the results were MLLE-PAM2 inh -17.0.
`CN(CCNC(=O)c1c[nH]c2c1ccc1ccccc12)CCNC(=O)c1c[nH]c2c1ccc1ccccc12` gave MLLE-PAM2 inh -2.4 and CRFBP-R2 block -3.5.
For O=C1NN(c2ccc(Cl)cc2)C(=O)/C1=C\c1ccc(-c2cccc(C(=O)O)c2)o1 the results were eIF4H inh 79.2, MLLE-PAM2 inh -28.0, PABP polyA inh 3.2, PHOSPHO1 inh 18.4 and CRFBP-R2 block 1.9.
For COc1cccc(-c2nnc3sc(-c4ccco4)nn23)c1 the results were eIF4H inh 2.2, MLLE-PAM2 inh -9.7, PABP polyA inh 4.2, PHOSPHO1 inh 73.8* and CRFBP-R2 block -16.8.
Screening CCOC(=O)C1(C)/C(=N/Nc2ccc(Cl)cc2)C(=O)C(=O)N1c1ccccc1 (stereo not drawn) returned eIF4H inh -3.4, MLLE-PAM2 inh 13.6, PABP polyA inh 8.5, PHOSPHO1 inh 102.7* and CRFBP-R2 block 2.2.
CN(c1ccc(C(=O)N2CCN(Cc3ccc4c(c3)OCO4)CC2)cc1)S(=O)(=O)c1ccccc1 was read as eIF4H inh -1.4, MLLE-PAM2 inh 4.9, PABP polyA inh 0.3, PHOSPHO1 inh 11.5 and CRFBP-R2 block 68.3*.
For C=CCN1C=C2C(=O)C(C)(OC(=O)CC)C(=O)C=C2C=C1CCCC (stereo not drawn) the results were eIF4H inh 82.6, MLLE-PAM2 inh 22.8, PABP polyA inh 42.2*, PHOSPHO1 inh 26.5 and CRFBP-R2 block 2.2.
Screening S=C(NC1CCCCC1)N1CCn2cccc2C1c1cccnc1 (stereo not drawn) returned eIF4H inh 15.2, MLLE-PAM2 inh -120.8, PABP polyA inh 8.5, PHOSPHO1 inh -2.0 and CRFBP-R2 block -5.3.
For Cc1ccccc1OCC(=O)OCC(=O)NC1CCCC(C)C1C (stereo not drawn) the results were MLLE-PAM2 inh 6.8 and CRFBP-R2 block -0.3.
Screening CC1(C(=O)NS(=O)(=O)c2cccc(C#N)c2)CCN1C(=O)c1ccccc1 (stereo not drawn) returned MLLE-PAM2 inh 0.7.
Cc1cc(SCC(=O)N/N=C/c2ccc(O)c(O)c2O)c(C)cc1Br was read as eIF4H inh 92.6*, MLLE-PAM2 inh 12.1, PABP polyA inh 59.6*, PHOSPHO1 inh -1.4 and CRFBP-R2 block -53.2.
Cc1ccc(NC(=O)Nc2nnc([C@H]3C[C@H](O)[C@@H](CO)O3)s2)cc1 was read as MLLE-PAM2 inh -13.3.
`Cc1nn2c3c(cnc2c1-c1ccc(Cl)cc1)C(=O)CC(c1ccco1)C3` (stereo not drawn) gave eIF4H inh 61.4*, MLLE-PAM2 inh -1.5, PABP polyA inh 32.4*, PHOSPHO1 inh -34.4 and CRFBP-R2 block -86.4.
`CO/N=C/C(C#N)c1ncc(C(F)(F)F)cc1Cl` (stereo not drawn) gave eIF4H inh 1.0, MLLE-PAM2 inh 1.5, PABP polyA inh -1.0, PHOSPHO1 inh 2.9 and CRFBP-R2 block 76.8*.
CCN(C(=O)c1ccc(NC(=O)C2CCCCC2C(=O)O)cc1)c1ccccc1 (stereo not drawn) was read as MLLE-PAM2 inh 6.2 and CRFBP-R2 block -2.4.
For O=C(N/N=C/c1cccc([N+](=O)[O-])c1)c1ccc(Br)cc1 the results were eIF4H inh -0.1, MLLE-PAM2 inh 3.2, PABP polyA inh -9.1, PHOSPHO1 inh 64.7* and CRFBP-R2 block 8.5.
